Compound activity as filed in PubChem.
Compounds with a hit are over-represented: about 1.6% of the library has one in this group of screens.
KCNQ2 enhance – potentiators of rat KCNQ2 potassium channel. 0.54% of 310,000 active. B-score at 10 µM. AID 2239. CHO-K1 KCNQ2, FluxOR thallium flux fluorescence; hits give high values;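 active = fluorescence ratio B-score at least 3 SD of library B-scores, with initial fluorescence B-score within 3 of them, cut at about 5.3 in these data; same plate scores as AID 2156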;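 also: B-score of peak minus minimum over baseline fluorescence ratio after K+ and Tl+ stimulus; positive B-score means potentiation of KCNQ2 with more thallium influx and brighter signal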
KCNQ2 block – inhibitors of rat KCNQ2 potassium channel. B-score at 10 µM. O88943. 1.1% of 310,000 active. AID 2156. CHO-K1 KCNQ2, FluxOR thallium flux, 20 min; hits give low values;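 active = fluorescence ratio B-score at most minus 3 library SDs, with starting brightness B-score within 2 library SDs, cut at about -5.5 in these data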
Kir21 conf inh – confirmation of mouse Kir2.1 potassium channel inhibitors. shares compounds with KCNQ2 enhance. Kir2.1-expressing cells, FluxOR thallium flux fluorescence; hits give low values. Tl flux remaining, % of negative control (hits give low values), % at 10 µM. 41% of 2,300 active;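 active = Primary-screen hit whose thallium flux fell at least 3 control SD below untreated wells in both duplicates, with normal baseline fluorescence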
Target sequence (P35561 whole entry, looked up): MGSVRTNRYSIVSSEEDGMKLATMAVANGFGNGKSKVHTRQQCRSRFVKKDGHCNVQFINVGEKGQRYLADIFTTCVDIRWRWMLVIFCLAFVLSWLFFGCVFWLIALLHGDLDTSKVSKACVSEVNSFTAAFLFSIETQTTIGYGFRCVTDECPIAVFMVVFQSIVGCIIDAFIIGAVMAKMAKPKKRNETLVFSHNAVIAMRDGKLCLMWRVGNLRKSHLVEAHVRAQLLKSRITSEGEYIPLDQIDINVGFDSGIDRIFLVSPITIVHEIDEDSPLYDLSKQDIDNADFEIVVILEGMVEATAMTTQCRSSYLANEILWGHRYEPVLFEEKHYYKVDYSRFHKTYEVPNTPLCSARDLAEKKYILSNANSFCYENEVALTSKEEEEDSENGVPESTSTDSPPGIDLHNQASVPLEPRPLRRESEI
HEK293 ctr – counter-screen for Kir2.1 inhibitors: effect in parental HEK293 cells; 19% of 2,300 active; FluxOR signal as % of negative control (100 = no effect), % at 10 µM; FluxOR thallium flux fluorescence; 0% = unstimulated blank wells; AID 2105; shares compounds with KCNQ2 enhance;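 active = dye signal at least 3 control SD above or below untreated wells in both duplicates, raw fluorescence within 3, either direction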;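 also: percent is based on the flux ratio of peak minus minimum fluorescence over baseline F0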
CHO-K1 ctr – counter-screen for KCNQ2 potentiators: effect in parental CHO-K1 cells | 43% of 1,200 active | AID 2282 | shares compounds with KCNQ2 enhance | activity increase over 3SD of controls, % at 10 µM | FluxOR thallium flux fluorescence; zero = vehicle mean+3SD, 100% = vehicle-minus-blank window;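 active = signal rise of at least 3 SD above the untreated control mean, in both duplicate wells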;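 also: counter screen of KCNQ2 potentiator hits so any rise reflects channel-independent effects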
KCNQ1 pot spec – selectivity of KCNQ2 potentiators: effect on human KCNQ1. AID 2283. shares compounds with KCNQ2 enhance. 28% of 1,200 active. activation over 3SD threshold, % at 10 µM. CHO KCNQ1 stable, FluxOR thallium flux fluorescence; beyond 3SD, as % of vehicle-control signal;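 active = fluorescence ratio rise of at least 3 SD of vehicle wells above their mean, in both replicate wells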
KCNQ2 pot confirm – rat KCNQ2 channel potentiator confirmation | shares compounds with KCNQ2 enhance | CHO-KCNQ2 cells, FluxOR thallium flux fluorescence | potentiation, less the hit threshold, % at 10 µM | 68% of 1,200 active;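 active = fluorescence ratio rising 3 SD or more over the vehicle control mean in both replicates, plus primary screen hit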;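 also: peak minus minimum thallium fluorescence divided by baseline after K/Tl stimulus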
Kir21 spec – selectivity of KCNQ2 potentiators: effect on mouse Kir2.1. shares compounds with KCNQ2 enhance. HEK293 Kir2.1, FluxOR thallium flux fluorescence. activity over 3SD threshold, % at 10 µM. 2% of 1,200 active. AID 2345;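 active = fluorescence ratio rise of at least 3 SD above the vehicle-control mean, seen in both replicates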
KCNQ2 W236L pot – potentiates the retigabine-insensitive rat KCNQ2 W236L mutant channel. current increase over 3SD of negative controls (%), hits give high values, % at 25 µM. CHO KCNQ2-W236L, automated patch clamp current. 10% of 940 active. AID 2558. shares compounds with KCNQ2 enhance;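 active = current increase at least 3 SD of the untreated controls above them in both duplicate recordings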
Large screens that a line does not name were inactive (follow-up assays come after a bar, where shown).

O=c1[nH]c(=O)n(-c2cccc3ccccc23)c(O)c1/C=N/N1CCCCC1c1cccnc1 (stereo not given)	none
COc1ccc2[nH]c(C)c(CCNCc3cc(OC)c(OC)c(OC)c3)c2c1	none (no result: KCNQ2 enhance)
O=C1CCN(C(=O)CCCn2c(=O)oc3ccccc32)CC1	none (no result: KCNQ2 enhance)
CC(=O)N1N=C2C3CCN(CC3)C2C1c1ccccc1 (stereo not given)	none (no result: KCNQ2 enhance)
O=C1Nc2ccccc2/C1=C/c1cnc[nH]1	none
CCC(C)c1ccc(N2C(=O)NC(=O)/C(=C/c3cccn3CCOc3ccc(C)cc3)C2=O)cc1 (stereo not given)	none
COc1ccc(C2=NCC(=O)N(CC(=O)NCc3ccco3)c3sc4c(c32)CCCC4)cc1	none (no result: KCNQ2 enhance)
CC1(C)OC(c2ccccc2)=C/C(=C/C=C2C(=O)NC(=S)NC2=O)O1	none (no result: KCNQ2 enhance)
O=P(Oc1ccccc1)(Oc1ccccc1)C(O)c1ccccc1 (stereo not given)	none (no result: KCNQ2 enhance)
Cc1ccc2cc(CNCCc3ccccc3C)c(=O)[nH]c2c1	none
O=P(Oc1ccccc1)(Oc1ccccc1)c1ccccc1	none (no result: KCNQ2 enhance) | Kir21 conf inh 60.0% | HEK293 ctr inactive
COc1ccc(CNCCc2c(C)[nH]c3ccc(OC(F)(F)F)cc23)c(OC)c1	none (no result: KCNQ2 enhance) | Kir21 conf inh inactive | HEK293 ctr inactive
CCCCn1c(N)c(C(=O)NCCN2CCOCC2)c2nc3ccccc3nc21	none
CCOc1c(Cl)cc(CNC(C)C(O)c2ccccc2)cc1OC (stereo not given)	none (no result: KCNQ2 enhance)
COc1ccc(-n2c(/C=C3\C(=O)Nc4ccccc43)nc3ccccc3c2=O)cc1	none
COc1ccc(-n2c(O)c(/C=C3\C=Nc4ccc(Br)cc43)c(=O)[nH]c2=O)cc1	none (no result: KCNQ2 enhance)
CN1CCCN(C(=O)COc2ccc(F)cc2F)CC1	none (no result: KCNQ2 enhance)
Cc1cccc(CCNCc2cc3cccc(C)c3[nH]c2=O)c1	none | Kir21 conf inh 52.0% | HEK293 ctr inactive
CC(=O)N1CN(C(C)=O)CN(C(C)=O)C1	none (no result: KCNQ2 enhance)
Cc1ccc2c(c1)CC1(CN2C)C(=O)NC(=O)N(CCc2ccccc2)C1=O (stereo not given)	none
O=c1[nH]sc2cc(F)ccc12	KCNQ2 enhance 6.9 | CHO-K1 ctr inactive | KCNQ1 pot spec inactive | KCNQ2 pot confirm 0.2 | Kir21 spec inactive | KCNQ2 W236L pot 55.8%
COc1ccc2c(c1)/C(=C/c1cnc[nH]1)C(=O)N2	KCNQ2 enhance 6.81 | Kir21 conf inh inactive | HEK293 ctr inactive | CHO-K1 ctr inactive | KCNQ1 pot spec inactive | KCNQ2 pot confirm 10.4 | Kir21 spec inactive | KCNQ2 W236L pot inactive
